A selection: hits, their analogues and other compounds. The true share with any hit is near 3.4%.
AmpC inh no detg: inhibitors of E. coli AmpC beta-lactamase without detergent. AID 485341. hit rate 0.52% among 330,000. AmpC nitrocefin hydrolysis, absorbance 480 nm, 0.0001% Triton. Potency, µM (doses to about 57.1 µM), inactives show at the highest dose activity change, negative = inhibition, usual class: inhibitors. P00811;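 further: plate controls were no compound for no effect and no enzyme for full effect; nearly all actives have a fitted effect of over 20% in size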
Target sequence (P00811 whole entry, looked up): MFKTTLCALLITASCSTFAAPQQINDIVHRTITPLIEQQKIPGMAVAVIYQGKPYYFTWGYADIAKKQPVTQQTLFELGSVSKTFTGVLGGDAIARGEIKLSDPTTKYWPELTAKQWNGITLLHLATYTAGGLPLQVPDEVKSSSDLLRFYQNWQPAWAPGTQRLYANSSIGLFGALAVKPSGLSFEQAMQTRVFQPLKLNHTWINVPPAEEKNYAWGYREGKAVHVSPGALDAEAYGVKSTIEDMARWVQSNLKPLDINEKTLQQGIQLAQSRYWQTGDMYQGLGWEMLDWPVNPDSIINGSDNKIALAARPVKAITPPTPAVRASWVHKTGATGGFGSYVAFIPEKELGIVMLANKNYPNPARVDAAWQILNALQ
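20 mM phosphate pH 7.0 + 0.01% (detergent screen) or 0.0001% Triton X-100; 5.3 nM AmpC reagent; cpd preinc 15 min RT; nitrocefin (800 uM stock) to start; A480 q20 s × 4 min; Activity was normalised to no-enzyme and no-compound control wells.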
Giardia FBPA inh: blocks Giardia fructose-bisphosphate aldolase activity; Potency, µM (series often up to 59.6 µM), for the others: at the highest dose activity, negative = inhibition, actives largely listed as inhibitors; purified Giardia FBPA; hit rate 0.71% among 290,000; A8B2U2; AID 2451; further: nearly all actives have a fitted effect of over 55% in size
Target sequence (A8B2U2 whole entry, looked up): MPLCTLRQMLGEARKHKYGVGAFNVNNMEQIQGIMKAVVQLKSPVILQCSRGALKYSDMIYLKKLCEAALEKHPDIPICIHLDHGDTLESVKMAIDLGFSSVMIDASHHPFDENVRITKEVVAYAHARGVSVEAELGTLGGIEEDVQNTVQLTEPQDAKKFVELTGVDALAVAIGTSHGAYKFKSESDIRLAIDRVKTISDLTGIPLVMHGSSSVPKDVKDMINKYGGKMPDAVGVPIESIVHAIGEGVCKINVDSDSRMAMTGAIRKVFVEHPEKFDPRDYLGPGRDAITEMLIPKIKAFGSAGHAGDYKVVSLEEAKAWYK
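40 nM FBPA preincubated 10 min at RT with compound (up to 57.5 uM final), then substrate plus GAPDH/TPI/NAD/arsenate coupling and diaphorase/resazurin added. Fluorescence read after 20 min at RT, 525/598 nm.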
Sm TGR block: S. mansoni TGR enzyme inhibition. purified TGR, DTNB reduction, TNB absorbance 405 nm. Potency, µM (titrated, usually from 114 µM), without a hit: at the highest dose activity change, negative = inhibition, actives largely listed as inhibitors. hit rate 3% among 360,000. AID 485364; further: nearly all actives have a fitted effect of over 60% in size
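TGR 20 nM + NADPH 100 uM (dispensed conc.), cpd preinc 15 min RT; start with NADPH (500 uM addition) then DTNB (15 mM addition). Kinetic TNB absorbance, 405 nm filter. Four-parameter Hill fit across titration.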
AmpC inh detg: inhibitors of E. coli AmpC beta-lactamase with detergent | AmpC hydrolysis of nitrocefin, absorbance 480 nm, 0.01% Triton | Potency, µM (doses to about 114 µM), for inactives: top-dose activity change, negative = inhibition, hits mostly inhibitors | hit rate 0.041% among 370,000;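 further: 0% = no-compound wells and -100% = no-enzyme wells; nearly all actives have a fitted effect of over 25% in size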
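20 mM phosphate pH 7.0 + 0.01% (detergent screen) or 0.0001% Triton X-100; 5.3 nM AmpC reagent; cpd preinc 15 min RT; nitrocefin (800 uM stock) to start; A480 q20 s × 4 min; Activity was normalised to no-enzyme and no-compound control wells.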
RE007 growth inh: less growth of the S. pombe RE007 Vpr strain. Potency, µM (top dose mostly 92.2 µM), for the others: at the top dose activity change, negative = less growth, hits mostly inhibitors. AID 651644. hit rate 0.21% among 360,000. S. pombe RE007 Vpr strain, BacTiter-Glo ATP luminescence, 24 h; active means well fitted falling curve with a large enough effect; inconclusive means small, poorly fitted or top-dose-only effect; inactive means no such curve, though single readings can be large or run the other way; further: nearly all actives have a fitted effect of over 50% in size
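Fission yeast RE007 carrying one integrated HIV-1 vpr copy, seeded at OD 0.01 in PMG+AL medium with 23 nL pinned compound. Grown 24 h at 30 degrees; viability read by BacTiter-Glo luminescence after 5 min.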
Numbers without * were called inactive; ? = inconclusive; / = no result given; [ ] = another dose, or the depositor's remark. Unless noted, the call rests on the fitted dose curve; in most records, active means well fitted curve in the direction sought with a large enough effect; inconclusive means small, poorly fitted or top-dose-only effect, or another doubt; inactive means no such curve, though single readings can be large; an effect the other way counts as inactive or inconclusive. Unless noted, on the % scale 0 is the no-effect control and ±100 the full control effect; potency means the concentration at half of the fitted maximal effect.

SMILES	AmpC inh no detg	Giardia FBPA inh	Sm TGR block	AmpC inh detg	RE007 growth inh
Cc1cc(=O)oc(C)c1C(=O)Nc1cccnc1Cl	-13%	1%	-12%	-5%	9%
Cc1nnc(C)n1/N=C/c1c(O)ccc2ccccc12	-28%	-17%	28µM*	-7%	-4%
Cc1oc(/N=C/c2ccc(O)cc2O)c(C#N)c1C	-22%	-11%	50µM*	3%	-9%
O=C(OC1CCOC1=O)c1ccccc1C(=O)c1ccc(Cl)c([N+](=O)[O-])c1 (centres undefined)	-29%	/	25µM*	-7%	-13%
Cc1sc(NC(=O)/C=C/c2ccco2)c(C(=O)O)c1C	-20%	?	40µM*	3%	-30%
Cc1cc(C)cc(NS(=O)(=O)c2ccc3[nH]cc(C(=O)NCc4ccco4)c(=O)c3c2)c1	16µM*	-9%	40µM*	-10%	4%
CC(OC(=O)Cn1cnc2c1c(=O)n(C)c(=O)n2C)C(=O)c1ccccc1 (centres undefined)	-14%	/	-14%	-6%	7%
Cc1ccc(S(=O)(=O)c2cc3c(=O)n4ccccc4nc3n(CCCN3CCOCC3)c2=N)cc1C	77%	0%	2%	-10%	-10%
CC(=O)C1=C(C)OC(N)=C(C#N)C1c1ccncc1 (centres undefined)	-9%	?	43%	?	-1%
O=C(O)/C=C/c1nc(-c2ccccc2)n2ccccc12	-22%	?	2.5µM*	-3%	-8%
O=C1C2C3C=CC(C2C(=O)N1c1ccc(O)cc1)C1C2C(=O)N(c4ccc(O)cc4)C(=O)C2C31 (centres undefined)	-28%	-25%	50µM*	1%	0%
C/C(CC(=O)NC12CC3CC(CC(C3)C1)C2)=N\NC(=O)c1cnccn1	16%	-20%	-2%	-3%	-13%
O=C(/C=C/N1CCOCC1)c1coc2ccccc12	-27%	0%	79µM*	-6%	4%
Cc1ccccc1OCC(=O)Nc1ccc(N2CCOCC2)cc1N1CCOCC1	168%	/	-20%	-7%	8%
NC(=O)c1cccc(N=Cc2cc(Cl)cc(Cl)c2O)c1	4%	-27%	/	0%	-13%
COc1ccc(OCCC(=O)OCC(=O)NCc2ccco2)cc1	17%	0%	50µM*	-12%	-4%
Cc1ccccc1S(=O)(=O)NC(=O)C1(C)CCN1C(=O)CC1CCCCC1 (centres undefined)	/	/	/	/	6%[18.4 µM]
CCN(CC)CCNc1cc(C)nc2c1C(=O)C(=O)C=C2N1CCCCC1	2%	2µM*	2%[57.1 µM]	0%	0%
CCOc1ccc(-c2cnc(NCc3ccc(C(F)(F)F)cc3)n2C)cc1	/	/	0%	3%	/
CCc1nnc(NS(=O)(=O)c2ccc(NC(=S)NC(=O)c3ccc(OC)cc3)cc2)s1	-22%	0%	40µM*	-15%	-5%
CSc1nnc(NC(=O)c2nc(S(=O)(=O)Cc3ccccc3)ncc2Cl)s1	-18%	/	13µM*	0%	-7%
CC(C)Nc1nnc(SCC(=O)Nc2ccc3c(c2)C(=O)c2ccccc2C3=O)s1	10µM*	-6%	-4%	2%	12%
NS(=O)(=O)c1ccc(CCNC(=O)c2cc(-c3ccco3)nc3ccccc23)cc1	-33%	/	8.9µM*	-2%	-2%
Cc1ccc(C)c(N2CCN(CCCNC(=O)Cn3cc4c(n3)CCCCC4)CC2)c1	?	-7%	-4%	-11%	-3%
CCn1ccnc1CN1CCCC(CO)(Cc2cccc(OC)c2)C1 (centres undefined)	43%	0%	/	-3%	-1%
SMILES	AmpC inh no detg	Giardia FBPA inh	Sm TGR block	AmpC inh detg	RE007 growth inh
CCCNC(=O)COC(=O)/C=C/c1ccc(C)o1	-12%[11.4 µM]	1%	40µM*	?	2%
COc1cc2c(cc1OC)C1O[C@](CCCCN3C(=O)c4ccccc4C3=O)(C2)OC2=C1C(=O)CCC2	88%[11.4 µM]	-21%[12.9 µM]	?	?	/
O=C(Cn1nc(-c2cccc(Cl)c2)ccc1=O)Nc1ccccc1Br	-7%	-6%	3%[57.1 µM]	-6%	-19%
O=c1oc2ccccc2c2c1C1O[C@](c3ccsc3)(Cc3c1ccc1ccccc31)O2	?	-6%[12.9 µM]	8.9µM*	?	/
CC1=C(C(=O)Nc2ccccc2)C(c2ccc[nH]2)n2ncnc2N1 (centres undefined)	-40%	/	28µM*	-1%	/
O=C1NC(=O)N(c2ccccc2F)C(=O)/C1=C/c1ccc(Sc2nc3ccccc3[nH]2)o1	-41%	-3%	7.1µM*	-10%	?
O=C(NCc1ccc(Cl)cc1)C(=O)NCC(c1ccco1)S(=O)(=O)c1cccs1 (centres undefined)	/	/	40µM*	6%	/
CN1CCN(C(=O)C2=C[C@H](c3csc4ccccc34)C[C@H](OCCCCO)O2)CC1	150%	-15%	40µM*	-8%	-13%
O=C(c1ccc(CS(=O)(=O)c2ccccc2)o1)N1CCN(c2ncccn2)CC1	-3%	3%	28µM*	-7%	3%
COc1ccc(NC(=O)c2cnc(SC)nc2)cc1	-7%	-2%	-30%	6%	2%
CCN1/C(=C(\O)c2ccccc2)C(=O)c2ccccc2S1(=O)=O	-35%	-3%	-20%	-5%	40µM*
CC(=O)c1cccc(OCc2cc(C(=O)N3C[C@@H](C)O[C@@H](C)C3)no2)c1	3%	-6%	3.2µM*	-7%	0%
CCN(CCO)c1ncnc2c1sc1nc(CC(C)C)c3c(c12)CC(C)(C)OC3	2%	-3%	1%	-11%	1%
CCN1CCc2c(sc3c2c(NCc2ccco2)nc2nnnn23)C1	-1%	-13%	0%	0%	-16%
Cc1cc(Br)ccc1SCC(=O)NNC(=O)c1ccco1	-19%	/	?	3%	-9%
COC(=O)/C(=C/c1ccco1)NC(=O)c1ccc(Br)o1	-20%	-19%	22µM*	-11%	-23%
CC(Oc1cccc(Cl)c1)C(=O)NNC(=O)c1cccnc1 (centres undefined)	-4%	/	/	/	1%
COc1ccc(-c2csc(NC(=O)CCS(=O)(=O)c3ccccc3)n2)c(OC)c1	-37%	-15%	14µM*	0%	3%
Cc1ccc(NC(CC(=O)c2ccccc2)C(=O)O)cc1Cl (centres undefined)	-45%	-20%	0.79µM*	-6%	0%
C#CCOCCOCCOCCNc1nc(N2CCOCC2)nc(N2CCN(C(=O)[C@H](CCC(=O)O)n3cc(C(N)[C@H](C)CC)nn3)CC2)n1 (some centres undefined)	148%	-3%	20µM*	4%	7%
NNC(=O)c1c(O)c2cccc3c2n(c1=O)CCC3	-10%	1%	32µM*	1%	4%
CCCc1cc2c(=O)c(-c3nc4ccccc4s3)c(COCC(=O)O)oc2cc1O	-42%	-25%	40µM*	-5%	5%

Screening data: PubChem, National Center for Advancing Translational Sciences (NCATS)
